Source: PubChem BioAssay (Broad Institute)
Pf Dd2 growth = inhibitors of Plasmodium falciparum Dd2 growth; 94,000 tested, 2.3% active; P. falciparum Dd2 growth, SYBR Green, 72 h; hits give low values; activity change, % at 10 µM; in the data active = activity change below about -80%; inconclusive = no clear call, values can overlap the other calls
T cruzi growth-1 = T. cruzi proliferation inhibition; AID 624255; T. cruzi beta-gal in NIH3T3, GalScreen luminescence, 90 h; inhibition, % at 8.34 µM; 77,000 tested, 5.9% active;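 active = mean inhibition above about 93%, with at least 55% of replicates each passing it, limit read from the data, passing the limit was not always enough; inconclusive = only one of those two conditions holds; inactive = neither condition holds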
C diff growth = blocks growth of Clostridium difficile; Clostridium difficile clinical isolate growth, OD600, 24 h; hits give low values; growth activity, negative = inhibition, % at 16 µg/mL (by protocol); 86,000 tested, 0.25% active; AID 1259249;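 active = mean growth activity at or below -80% and every replicate also at or below -80%; inconclusive = mean at or below -80% but some replicate above -80%; inactive = mean growth activity above -80%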;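 note: 0% = DMSO wells and -100% = levofloxacin 16 µg/mL wells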
T cruzi growth-2 = inhibitors of T. cruzi proliferation; shares compounds with T cruzi growth-1; T. cruzi beta-gal in NIH3T3, GalScreen luminescence, 90 h; inhibition, % at 8.35 µM; 5,600 tested, 72% active;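 active = mean replicate inhibition above about 95% and at least 55% of replicates individually reaching it, limit read from the data; inconclusive = only one of the two criteria is met; inactive = neither criterion is met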
T cruzi growth-3 = blocks T. cruzi growth in NIH3T3 host cells; shares compounds with T cruzi growth-1; T. cruzi beta-gal in NIH3T3, GalScreen luminescence, 90 h; inhibition, % at 2.09 µM; 5,600 tested, 21% active;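 active = mean inhibition above about 95%, with at least 55% of replicates also reaching it, limit read from the data; inconclusive = meets just one of the two conditions; inactive = meets neither condition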;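 note: plate controls were neutral control median for no effect and positive control median for full effect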
3T3 cytotox = NIH/3T3 (mouse) viability loss | cytotoxicity (signal decrease), % at 8.35 µM | NIH/3T3 viability, CellTiter-Glo ATP luminescence, 90 h | shares compounds with T cruzi growth-1 | 5,600 tested, 14% active;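 active = mean signal decrease across replicates above about 35% based on untreated-well scatter, with enough replicates individually passing, limit read from the data; inconclusive = no rule stated though some were filed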;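 note: 0% = median of neutral control wells and 100% = median of positive control wells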
NIH3T3 tox 2 = cytotoxicity in mouse NIH/3T3 fibroblasts. shares compounds with T cruzi growth-1. NIH/3T3 viability, CellTiter-Glo ATP luminescence, 90 h. inhibition, % at 24.9 µM. 5,600 tested, 56% active. AID 651744;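 active = mean loss of cell viability signal at or above a set limit, and enough replicates individually reaching it; inconclusive = meets only the mean limit or only the replicate share; inactive = meets neither condition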;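 note: 0% = median of neutral control wells and 100% = median of positive control wells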
* hit, by the source's call; u = inconclusive; x = not tested or not shown; + = active, no number; ! = not active in a repeat. A selection: hits, their analogues and other compounds. The true share with any hit is near 6.7%.

SMILES	Pf Dd2 growth	T cruzi growth-1	C diff growth	T cruzi growth-2	T cruzi growth-3	3T3 cytotox	NIH3T3 tox 2
CCc1cnc(N2[C@H](C#N)[C@@H](c3ccc(C#CCC4CCCC4)cc3)[C@@H]2CO)s1	6	u	x	96*	106*	-15	104*
O=C(C[C@@H]1C[C@H]2c3cc(NC(=O)CC4CC4)ccc3O[C@H]2[C@H](CO)O1)NCc1cccnc1	13	109*	-4	88	0	3	7
O=C(Nc1cc(Cl)cc(Cl)c1)N[C@H]1CC[C@H](CCNS(=O)(=O)c2cccc(F)c2)O[C@@H]1CO	3	112*	17	108*	7	16	97*
C[C@H](CO)N1C[C@H](C)[C@@H](CN(C)Cc2ccncc2)Oc2ccc(NC(=O)CCN3CCOCC3)cc2CC1=O	1	-23	1	x	x	x	x
C[C@@H]1CN([C@@H](C)CO)C(=O)c2cc(C#Cc3cccc(F)c3)cnc2O[C@H]1CN(C)C(=O)C1CCCCC1	-52	117*!	-1	105*	61	13	92*
COc1ccc(S(=O)(=O)N(C)C[C@H]2OCCCC[C@@H](C)Oc3ccc(NC(=O)Nc4ccc(F)cc4)cc3C(=O)N([C@@H](C)CO)C[C@H]2C)cc1	-76	104	3	x	x	x	x
O=C(C[C@H]1CC[C@@H]2[C@H](COC[C@H](O)CN2Cc2nccs2)O1)N1CCC(Cc2ccccc2)CC1	x	49	7	x	x	x	x
O=S(=O)(c1ccccc1)N1C[C@H]2[C@@H](c3ccccc31)[C@H](CO)N2Cc1ccc2c(c1)OCO2	-12	u	-9	93	42	-5	3
C[C@H](CO)N1C[C@H](C)[C@H](CN(C)S(=O)(=O)c2ccccc2)OCCCC[C@H](C)Oc2ccc(NC(=O)Nc3ccc(C(F)(F)F)cc3)cc2C1=O	-57	104*	6	105*	109*	1	23
C[C@H](CO)N1C[C@H](C)[C@H](CN(C)S(=O)(=O)c2cccs2)OCCCC[C@H](C)Oc2ccc(NS(=O)(=O)c3cn(C)cn3)cc2C1=O	-10	x	-5	x	x	x	x
COCC(=O)N1CCCCN2[C@@H](CO)[C@@H](c3ccc(-c4ccc(C)cc4)cc3)[C@@H]2C1	26	107*	-11	75	75	-11	26*
COc1ccc(S(=O)(=O)N[C@H]2C=C[C@H](CC(=O)NCc3ccccc3F)O[C@@H]2CO)cc1	-8	64	3	x	x	x	x
N#C[C@H]1N[C@H](CO)[C@H]1c1ccc(C#Cc2ccc(F)cc2)cc1	-1	101*	-8	101*	76	13	19
C[C@@H]1CN([C@H](C)CO)C(=O)c2cc(NC(=O)NC3CCCCC3)ccc2O[C@@H](C)CCCCO[C@@H]1CN(C)Cc1ccncc1	-21	93	0	x	x	x	x
C[C@@H]1CCCCO[C@H](CN(C)C(=O)C2CCCCC2)[C@H](C)CN([C@@H](C)CO)C(=O)c2cc(NC(=O)CCCCCC(=O)Nc3ccccc3N)ccc2O1	-74	102	1	x	x	x	x
C[C@H](CO)N1C[C@H](C)[C@H](CN(C)C(=O)Nc2ccccc2F)Oc2cc(-c3ccc(F)cc3)ccc2S1(=O)=O	-54	101	1	x	x	x	x
CC(C)NC(=O)N(C)C[C@@H]1Oc2ncc(-c3ccccc3F)cc2C(=O)N([C@@H](C)CO)C[C@H]1C	-4	16	-2	x	x	x	x
CN1CCN(C(=O)C[C@H]2CC[C@@H](NS(=O)(=O)c3cccc(F)c3)[C@H](CO)O2)CC1	-5	-67	-2	x	x	x	x
C[C@@H]1CN([C@@H](C)CO)C(=O)c2cc(NC(=O)c3ccccc3)ccc2O[C@@H](C)CCCCO[C@H]1CN(C)C(=O)c1ccncc1	-10	91	-6	x	x	x	x
COc1ccc(CN(C)C[C@H]2Oc3ccc(NC(=O)CCC(F)(F)F)cc3C(=O)N([C@H](C)CO)C[C@@H]2C)cc1	11	x	-4	x	x	x	x
COc1ccc(S(=O)(=O)N(C)C[C@@H]2Oc3c(NS(=O)(=O)c4ccc(F)cc4)cccc3C(=O)N([C@H](C)CO)C[C@H]2C)cc1	-21	22	-4	x	x	x	x
C[C@@H]1CN([C@@H](C)CO)C(=O)c2cc(NC(=O)Nc3ccc(F)cc3)ccc2O[C@@H](C)CCCCO[C@H]1CN(C)Cc1ccc(Cl)c(Cl)c1	-68	103*	x	94	110*	44*	15
Cc1noc(C)c1S(=O)(=O)Nc1ccc2c(c1)C(=O)N([C@H](C)CO)C[C@@H](C)[C@H](CN(C)Cc1ccc(Cl)c(Cl)c1)O2	8	41	-8	x	x	x	x
N#C[C@@H]1[C@H](c2ccc(C#Cc3ccc(F)cc3)cc2)[C@@H](CO)N1C(=O)C1CCCC1	-57	88	-4	x	x	x	x
N#C[C@H]1[C@H](c2ccc(-c3ccccc3)cc2)[C@H](CO)N1C(=O)Cc1ccccc1	-7	76	2	x	x	x	x
SMILES	Pf Dd2 growth	T cruzi growth-1	C diff growth	T cruzi growth-2	T cruzi growth-3	3T3 cytotox	NIH3T3 tox 2
O=C(C[C@@H]1CC[C@H]2[C@@H](COC[C@@H](O)CN2CCC(F)(F)F)O1)N1CCC(Cc2ccccc2)CC1	-6	59	0	x	x	x	x
CC(C)NC(=O)Nc1ccc2c(c1)CC(=O)N([C@@H](C)CO)C[C@H](C)[C@H](CN(C)Cc1ccccc1)O2	14	78	4	x	x	x	x
CO[C@@H]1CN(C)C(=O)c2ccc(NC(=O)c3ccc(F)cc3)cc2OC[C@H](C)N(C)C[C@@H]1C	5	-42	-1	x	x	x	x
C[C@H]1CN([C@@H](C)CO)S(=O)(=O)c2ccc(-c3ccncc3)cc2O[C@H]1CN(C)Cc1ccccn1	-12	103*	0	97*	86	0	28*
C[C@H]1CN([C@@H](C)CO)S(=O)(=O)c2ccc(C#Cc3ccncc3)cc2O[C@H]1CN(C)C(=O)Nc1ccc2c(c1)OCO2	-73	41	5	x	x	x	x
COc1ccccc1CN1CC[C@@H]2[C@H](CO)Nc3ccc(-c4cccc(F)c4)cc3[C@@H]21	-64	38	-3	x	x	x	x
CO[C@@H]1CN(C)C(=O)c2ccc(NC(=O)NC(C)C)cc2OC[C@H](C)N(CC2CC2)C[C@H]1C	12	-3	x	x	x	x	x
COc1ccc(NC(=O)N2CCCCN3[C@H](C2)[C@@H](c2ccc(C#Cc4ccccc4)cc2)[C@@H]3CO)cc1	-73	u	23	104*	119*	60*	104*
CN(C)c1ccc2c(c1)[C@@H]1C[C@@H](CC(=O)NCc3cc(F)ccc3F)O[C@H](CO)[C@@H]1O2	-36	36	x	x	x	x	x
C[C@H](CO)N1C[C@H](C)[C@H](CN(C)S(=O)(=O)c2ccc(Cl)cc2)OCCCC[C@H](C)Oc2ccc(NC(=O)NC3CCCCC3)cc2C1=O	x	69	-5	x	x	x	x
CCN(C[C@H]1[C@H](c2ccc(-c3ccccc3)cc2)[C@H](CO)N1C(C)=O)C(C)=O	3	106*	4	-23	-67	-2	-2
CCNC(=O)[C@H]1[C@H](CO)[C@H]2Cn3c(cccc3=O)[C@H]2N1CC1CCCCC1	x	+	x	39	8	0	-1
